Inconclusive results are not listed. Unmarked numbers belong to inactive results. The call rests on the fitted dose curve; in most records, active means well fitted cell-killing curve with a large enough effect in the repeat runs; inconclusive means weak or mixed curves, or effect the other way; inactive means flat fitted curve, though single readings scatter.
Experiment: qHTS assay to identify small molecule agonists of the constitutive androstane receptor (CAR) signaling pathway - cell viability counter screen (AID 1224836); further: nearly all actives have a fitted effect of over 45% in size
Conditions: HepG2-CYP2B6-hCAR viability, CellTiter-Fluor, 23 h, PK11195 added to every well; series mostly up to 92.4 µM; viability change, negative = cytotoxic: at the top concentration
Outline: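 Cells were seeded and incubated 4 hrs. Compounds were added across 15 concentrations together with PK11195 at 0.75 uM final. Plates were incubated 23 hrs at 37 C. CellTiter-Fluor was added and fluorescence measured.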
On the % scale 0 is the no-effect control and ±100 the full control effect.

Structure (SMILES) | viability change, negative = cytotoxic
Nc1nc(Cl)cc(Cl)n1 | -1.4%
Cc1ccc(NC(N)=O)cc1 | 4.12%
CCCC(=O)C(CC)Sc1ccoc1C (configuration not stated) | -0.204%
Cc1ccc(O)c(C(=O)c2ccccc2)c1 | 2.11%
CCOC(=O)c1ccc(N(C)C)cc1 | 2.73%
COC(=O)c1c(C)cc(O)c(C)c1O | -0.574%
COc1cc(NS(=O)(=O)c2ccc(N)cc2)ncn1 | 7.46% [at 42.5 µM]
Clc1ccc2c(c1)Nc1ccccc1S2 | -1.53% [at 42.5 µM]
O=Cc1ccccc1S(=O)(=O)O | -0.428%
CC(C)(O)c1ccc(C(C)(C)O)cc1 | 0.0441%
COc1cc(C(=O)NC2CCCNC2)cc(OC)c1OC (configuration not stated) | 5.47% [at 42.5 µM]
Cc1nc2ccc(Cl)cc2[nH]1 | 4.75%
COC(=O)C(c1ccccc1Cl)N1CCc2sccc2C1 (configuration not stated) | 4.31% [at 42.5 µM]
CC1(C)S[C@@H]2[C@H](NC(=O)Cc3ccccc3)C(=O)N2[C@H]1C(=O)O (tested in a mixture with another compound) | -0.44% [at 42.5 µM]
CCCCC(CC)CCC(CC(C)C)OS(=O)(=O)O (configuration not stated) | 0.0107%
Nc1cc(S(=O)(=O)O)ccc1O | 3.81%
O=C(O)COc1ccc2ccccc2c1 | 1.68%
O=S(=O)(O)CC(O)CCl (configuration not stated) | 0.853%
O=C(c1ccccc1)c1cccc(O)c1 | 0.277%
O=C1Nc2ccccc2C1=O | -5.67%
CCCC(C)C(O)CC (configuration not stated) | 2.1%
Cc1cc(N)no1 | 2.67%
NNC(=O)OCc1ccccc1 | 8.22%
CCCCCCC(O)CO (configuration not stated) | 3.25%
C=CCOC(=O)CCCCCCCC | 2.61%
Cc1cc(C)c(C)c(C)c1 | -1.41%
Cc1cc2c(cc1CC(=O)c1sccc1S(=O)(=O)Nc1onc(C)c1Cl)OCO2 | -2.28% [at 42.5 µM]

— PubChem BioAssay (Tox21)
